From PubChem BioAssay
PD-1 reversal: activators reversing PD-1 mediated T-cell inhibition; AID 2316; activation, % (test concentration not listed); 29,000 tested, under 10 active; primary human CD4 T cells, PD-L1 beads, CellTiter-Glo 96 h; call rule not given here;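 also: 0% = median vehicle wells and 100% = positive control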
MITF inhib: blocks MITF activity | hit rate 0.28% among 37,000 | inhibition, % (no concentration beside the values) | TRPM1 promoter luciferase, luminescence, 24 h; in the data active = inhibition above about 85%; inconclusive = no clear call, values can overlap the other calls; inactive = below about 68%;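 also: human melanocyte line stably carrying TRPM1 promoter luciferase reporter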
NOMO-1 viab: STK33 inhibitor candidate reducing NOMO-1 cell viability. hit rate 7.5% among 37,000. NOMO-1 AML viability, CellTiter-Glo luminescence, 72 h. inhibition, % (no concentration beside the values); in the data active = inhibition above about 80%; inconclusive = no clear call, values can overlap the other calls
Shh pathway inh: blocks Sonic Hedgehog signaling. Shh-LIGHT2 Gli-luciferase reporter, 30 h. inhibition, % (test concentration not listed). AID 2313. hit rate 2.1% among 22,000;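 active = mean inhibition across valid replicates above about 65%, limit read from the data; inconclusive = mean under the limit, yet half or more replicates past it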;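 also: pathway switched on by Shh-conditioned medium diluted 1 in 25 in low serum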
* marks the source's active call; other numbers are inactive results. Shown are actives, neighbours in structure and some others; about 8.1% of the full set was active somewhere.

Screening Cc1ccc2oc(-c3ccc(Cl)c(NC(=O)COc4ccc(Br)cc4)c3)nc2c1 returned MITF inhib -7.8 and NOMO-1 viab 56.1.
Screening CCOc1ccccc1NC(=O)CSc1cc(C)c2cccc(C)c2n1 returned PD-1 reversal -3.8, MITF inhib 26.5 and NOMO-1 viab 19.7.
`O=C1/C(=C/c2ccc(O)cc2)SC(=S)N1CCc1ccccc1` gave PD-1 reversal -2.0, MITF inhib 2.0 and NOMO-1 viab 102.2*.
`C[C@H]1CN([C@@H](C)CO)C(=O)c2cc(NC(=O)Cc3cn(C)c4ccccc34)ccc2O[C@@H]1CN(C)Cc1ccncc1` gave MITF inhib 22.1 and NOMO-1 viab 95.8*.
For O=C1/C(=C/c2c[nH]c3ccccc23)CSc2ccccc21 the results were PD-1 reversal 0.7, MITF inhib -8.1 and NOMO-1 viab 113.2*.
C[C@@H]1CN([C@@H](C)CO)C(=O)Cc2cc(NC(=O)Nc3ccc(C(F)(F)F)cc3)ccc2O[C@@H]1CN(C)Cc1ccc(-c2ccccc2)cc1 was read as PD-1 reversal -0.8, MITF inhib 9.5, NOMO-1 viab 23.9 and Shh pathway inh 10.4.
`CCc1nc2c(cnn2-c2ccccc2)c(=O)n1CCc1ccccc1` gave PD-1 reversal -0.6, MITF inhib 13.2, NOMO-1 viab 113.2* and Shh pathway inh -12.9.
Screening C[C@H]1CN([C@@H](C)CO)C(=O)c2cccc(NC(=O)NC3CCCCC3)c2O[C@H]1CN(C)Cc1ccc(C(=O)Nc2ccccc2N)cc1 returned PD-1 reversal -0.6, MITF inhib 15.3 and NOMO-1 viab 128.5*.
COc1ccc(NC(=O)COc2ccc(Cl)c(C)c2)c([N+](=O)[O-])c1 was read as MITF inhib -89.2 and NOMO-1 viab 3.4.
For Cc1ccc(/C(C#N)=C/c2ccc(N(C)C)cc2)cc1 the results were PD-1 reversal -1.9, MITF inhib 41.8, NOMO-1 viab 115.6* and Shh pathway inh -88.1.
For COc1ccc(NC(=O)Nc2ccc3c(c2)C(=O)N([C@H](C)CO)C[C@H](C)[C@H](CN(C)Cc2ccc(Cl)c(Cl)c2)OCCCC[C@@H](C)O3)cc1 the results were PD-1 reversal -3.7, MITF inhib 17.3, NOMO-1 viab 97.8* and Shh pathway inh 22.7.
For COc1ccc(NC(=O)Nc2ccc3c(c2)CC(=O)N([C@H](C)CO)C[C@H](C)[C@H](CN(C)Cc2ccc(C(=O)Nc4ccccc4N)cc2)O3)cc1 the results were PD-1 reversal -3.8, MITF inhib 22.2 and NOMO-1 viab 127.2*.
`C1=Cc2nonc2C2C=C(c3ccccc3)N=C12` (stereo not given) gave PD-1 reversal -1.2, MITF inhib 25.9, NOMO-1 viab 91.9* and Shh pathway inh 14.1.
Screening C[C@@H]1CN([C@H](C)CO)C(=O)c2cccc(NC(=O)Nc3cccc4ccccc34)c2O[C@@H]1CN(C)Cc1ccc(C(F)(F)F)cc1 returned PD-1 reversal -1.2, MITF inhib 6.2, NOMO-1 viab 97.6* and Shh pathway inh -14.6.
`CC(C)OC(=O)n1c(=S)oc2ccccc21` gave PD-1 reversal 1.6, MITF inhib 3.4 and NOMO-1 viab 9.9.
`COc1cc2c(c(O)c1CO)C(=O)CCC2O` (stereo not given) gave PD-1 reversal 2.0, MITF inhib -20.4, NOMO-1 viab 3.2 and Shh pathway inh -13.7.
For CC1(C)CC(=O)C=C(Sc2nc3ccccc3o2)C1 the results were PD-1 reversal -36.5, MITF inhib 77.1, NOMO-1 viab 119.7* and Shh pathway inh 86.9*.
Screening Cc1ccc(S(=O)(=O)N(C)C[C@@H]2Oc3c(NC(=O)Nc4ccccc4)cccc3C(=O)N([C@H](C)CO)C[C@@H]2C)cc1 returned PD-1 reversal -3.8, MITF inhib 32.1, NOMO-1 viab 46.5 and Shh pathway inh 120.9*.
`C[C@H](CO)N1C[C@H](C)[C@H](CN(C)Cc2ccc3c(c2)OCO3)Oc2c(NC(=O)Nc3cccc4ccccc34)cccc2C1=O` gave PD-1 reversal -1.5, MITF inhib 18.0, NOMO-1 viab 21.8 and Shh pathway inh 27.3.
COc1ccc(S(=O)(=O)N(C)C[C@@H]2Oc3c(NC(=O)Nc4ccc(C(F)(F)F)cc4)cccc3C(=O)N([C@@H](C)CO)C[C@H]2C)cc1 was read as PD-1 reversal 0.5, MITF inhib 7.7, NOMO-1 viab 21.0 and Shh pathway inh -11.6.
COc1ccc(NC(=O)CSc2cc(C)c3cccc(C)c3n2)cc1 was read as PD-1 reversal -6.1, MITF inhib 35.6 and NOMO-1 viab 105.2*.
C[C@@H]1CCCCO[C@H](CN(C)Cc2ccc(C(=O)Nc3ccccc3N)cc2)[C@@H](C)CN([C@H](C)CO)C(=O)c2cc(NS(=O)(=O)c3cn(C)cn3)ccc2O1 was read as PD-1 reversal 0.1, MITF inhib 2.0 and NOMO-1 viab 40.2.
Screening C[C@@H]1CN([C@H](C)CO)C(=O)Cc2cc(NC(=O)Nc3ccccc3)ccc2O[C@H]1CN(C)CC1CCCCC1 returned PD-1 reversal 2.0, MITF inhib -7.5, NOMO-1 viab inconclusive and Shh pathway inh -26.5.
`C[C@H](CO)N1C[C@H](C)[C@H](CN(C)Cc2ccc(C(=O)Nc3ccccc3N)cc2)Oc2c(NC(=O)NC3CCCCC3)cccc2C1=O` gave PD-1 reversal -1.4, MITF inhib 14.2 and NOMO-1 viab 119.8*.
C[C@H]1CN([C@@H](C)CO)C(=O)c2cccc(NC(=O)Nc3ccc4c(c3)OCO4)c2O[C@@H]1CN(C)C(=O)Nc1ccc2c(c1)OCO2 was read as PD-1 reversal -0.6, MITF inhib -22.3, NOMO-1 viab 40.8 and Shh pathway inh -10.8.
COC(=O)c1sccc1NC(=O)COc1cccc(C)c1 was read as PD-1 reversal -1.6, MITF inhib -18.5 and NOMO-1 viab 7.3.
For C[C@@H]1CN([C@H](C)CO)C(=O)Cc2cc(NS(=O)(=O)c3cccs3)ccc2O[C@@H]1CN(C)Cc1ccc(-c2ccccc2)cc1 the results were PD-1 reversal -2.0, MITF inhib -8.4, NOMO-1 viab 34.0 and Shh pathway inh -30.3.
Screening COc1ccc(Cl)cc1NC(=O)C(C)NS(=O)(=O)c1ccc(Br)cc1 (stereo not given) returned PD-1 reversal 0.6, MITF inhib 9.6 and NOMO-1 viab 13.9.
Cc1nc2c(cnn2-c2ccccc2)c(=O)n1NC(=O)Nc1ccc(Cl)c(Cl)c1 was read as PD-1 reversal -0.5, MITF inhib 17.6, NOMO-1 viab 52.8 and Shh pathway inh inconclusive.
O=C(Oc1ccccc1)Oc1ccc2oc(=O)sc2c1 was read as PD-1 reversal -2.2, MITF inhib 3.0 and NOMO-1 viab 45.7.
Screening CCn1c2ccccc2c2cc(NS(=O)(=O)c3ccccc3)ccc21 returned PD-1 reversal -0.5, MITF inhib 49.0 and NOMO-1 viab 136.4*.
For COc1ccc2c(c1)c(C(=O)ON1C(=O)CCC1=O)c(C)n2C1CC1 the results were PD-1 reversal -0.5, MITF inhib -24.7, NOMO-1 viab -1.4 and Shh pathway inh 9.0.
Screening COc1ccc(NC(=O)Nc2ccc3c(c2)CC(=O)N([C@H](C)CO)C[C@H](C)[C@H](CN(C)Cc2ccc(Cl)c(Cl)c2)O3)cc1 returned PD-1 reversal 2.1, MITF inhib -7.7, NOMO-1 viab 68.8 and Shh pathway inh 1.2.
